Data: PubChem BioAssay (Tox21)
Records with an inconclusive call do not appear. Calls of active or inactive are those of the source. Unless noted, the call rests on the fitted dose curve; in most records, active means well fitted curve in the direction sought with a large enough effect in the repeat runs; inconclusive means weak or mixed curves; inactive means no such curve, though single readings can be large; an effect the other way counts as inactive or inconclusive.

Legend:
[1] = A CellTox Green Cytotoxicity Assay to monitor cytotoxicity in HepG2 cells - 24 hour (AID 1224878); further: nearly all actives have a fitted effect of over 45% in size
How it was run: (§1)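 HepG2 cells were seeded together with the CellTox Green dye at 600 cells/well, left 5 h at 37 C/5% CO2, then given compounds in DMSO. Fluorescence from dye bound to dead-cell DNA was read repeatedly over 40 h of treatment at 37 C.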

[2] = A CellTox Green Cytotoxicity Assay to monitor cytotoxicity in HepG2 cells - 40 hour (AID 1224879); further: nearly all actives have a fitted effect of over 40% in size
How it was run: as §1

[3] = qHTS RealTime-Glo MT Cell Viability Assay in HEK293 cells - 0 hour (AID 1224880); further: top concentration of the series differs between compounds; nearly all actives have a fitted effect of over 45% in size
How it was run: (§2)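 HEK293 cells mixed with RealTime-Glo reagents (NanoLuc plus cell-permeant prosubstrate) at 600 cells/well, preincubated 5 h at 37 C/5% CO2, then given 23 nL compound in DMSO. Nonlytic luminescence from viable cells was read at 0, 8, 16, 24, 32 and 40 h.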

[4] = A CellTox Green Cytotoxicity Assay to monitor cytotoxicity in HEK293 cells - 32 hour (AID 1224881); further: nearly all actives have a fitted effect of over 40% in size
How it was run: (§3)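 HEK293 cells premixed with CellTox Green dye were seeded at 600 cells/well and left 5 h at 37 C/5% CO2 before pin transfer of 23 nL compound in DMSO. Fluorescence from dye bound to dead-cell DNA was read during 40 h treatment.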

[5] = A CellTox Green Cytotoxicity Assay to monitor cytotoxicity in HepG2 cells - 0 hour (AID 1224882); further: nearly all actives have a fitted effect of over 35% in size
How it was run: as §1

[6] = A CellTox Green Cytotoxicity Assay to monitor cytotoxicity in HepG2 cells - 32 hour (AID 1224883); further: nearly all actives have a fitted effect of over 50% in size
How it was run: as §1

[7] = A CellTox Green Cytotoxicity Assay to monitor cytotoxicity in HEK293 cells - 8 hour (AID 1224884); further: nearly all actives have a fitted effect of over 35% in size
How it was run: as §3

[8] = qHTS RealTime-Glo MT Cell Viability Assay in HepG2 cells - 16 hour (AID 1224885); further: nearly all actives have a fitted effect of over 50% in size
How it was run: (§4)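 Tox21 10K library screened in qHTS format on HepG2 cells carrying RealTime-Glo reagents. Compounds were added after a 5 h preincubation, and the luminescent signal from continuous culture was measured repeatedly during 40 h treatment.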

[9] = qHTS RealTime-Glo MT Cell Viability Assay in HEK293 cells - 24 hour (AID 1224886); further: top concentration of the series differs between compounds; nearly all actives have a fitted effect of over 50% in size
How it was run: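 Luminescence generated by NanoLuc from substrate produced by living HEK293 cells served as the viability signal. Each value reflects the reading at its stated time point during continuous 40 h compound exposure at 37 C.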

[10] = qHTS RealTime-Glo MT Cell Viability Assay in HEK293 cells - 8 hour (AID 1224887); further: top concentration of the series differs between compounds; nearly all actives have a fitted effect of over 50% in size
How it was run: as §2

[11] = A CellTox Green Cytotoxicity Assay to monitor cytotoxicity in HEK293 cells - 16 hour (AID 1224888); further: nearly all actives have a fitted effect of over 35% in size
How it was run: as §3

[12] = qHTS RealTime-Glo MT Cell Viability Assay in HepG2 cells - 0 hour (AID 1224889); further: nearly all actives have a fitted effect of over 50% in size
How it was run: as §4

[13] = A CellTox Green Cytotoxicity Assay to monitor cytotoxicity in HepG2 cells - 8 hour (AID 1224890); further: nearly all actives have a fitted effect of over 45% in size
How it was run: as §1

[14] = qHTS assay to identify small molecule antagonists of the estrogen receptor alpha (ER-alpha) signaling pathway using the BG1 cell line in the presence of 0.1 nM 17-beta-estradiol - cell viability counter screen (AID 1259241); further: nearly all actives have a fitted effect of over 40% in size
How it was run: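 Viability in VM7Luc4E2 cells after 22 hr compound exposure under 0.1 nM 17beta-estradiol stimulation, by CellTiter-Fluor.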

[15] = qHTS assay to identify small molecule antagonists of the androgen receptor (AR) signaling pathway using the MDA cell line in the presence of 0.5 nM R1881 - cell viability counter screen (AID 1259242); further: nearly all actives have a fitted effect of over 45% in size
How it was run: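 MDA-kb2 cells (human breast carcinoma, stably carrying MMTV-luciferase reporter) were exposed to compounds with 0.5 nM R1881 (final) for 16 hr at 37C, 0% CO2; viability then read as live-cell protease fluorescence (CellTiter-Fluor, 30 min) in the same wells.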

[16] = molecular target: Estrogen receptor (Homo sapiens) (UniProt P03372); assay: qHTS assay to identify small molecule antagonists of the estrogen receptor alpha (ER-alpha) signaling pathway using the BG1 cell line in the presence of 0.1 nM 17-beta-estradiol (AID 1259244); further: nearly all actives have a fitted effect of over 50% in size
Estrogen receptor (Homo sapiens), sequence (P03372 whole entry, looked up): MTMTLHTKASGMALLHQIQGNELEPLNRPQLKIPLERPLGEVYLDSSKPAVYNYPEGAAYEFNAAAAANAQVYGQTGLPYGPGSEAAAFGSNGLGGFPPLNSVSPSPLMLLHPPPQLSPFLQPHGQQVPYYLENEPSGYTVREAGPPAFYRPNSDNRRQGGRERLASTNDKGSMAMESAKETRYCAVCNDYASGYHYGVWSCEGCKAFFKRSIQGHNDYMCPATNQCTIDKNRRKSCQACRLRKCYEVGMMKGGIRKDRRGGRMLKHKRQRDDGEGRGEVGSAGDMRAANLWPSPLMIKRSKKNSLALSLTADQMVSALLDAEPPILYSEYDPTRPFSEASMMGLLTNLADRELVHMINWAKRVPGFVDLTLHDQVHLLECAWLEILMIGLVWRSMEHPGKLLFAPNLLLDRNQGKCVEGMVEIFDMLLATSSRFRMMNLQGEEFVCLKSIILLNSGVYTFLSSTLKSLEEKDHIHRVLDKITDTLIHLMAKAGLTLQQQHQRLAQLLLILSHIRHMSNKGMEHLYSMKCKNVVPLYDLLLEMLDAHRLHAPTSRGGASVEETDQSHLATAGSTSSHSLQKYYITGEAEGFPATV
How it was run: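 VM7Luc4E2 cells (endogenous full-length ER-alpha, stable 4xERE-luciferase) were grown 5 days in phenol red-free medium with charcoal-stripped FBS, then exposed 22 h at 37C to compounds plus 0.1 nM (final) 17beta-estradiol; ONE-Glo luminescence read-out.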

[17] = qHTS assay to identify small molecule HDAC inhibitors - cell viability counter screen (AID 1259365)
How it was run: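 Cytotoxicity was gauged in wild-type HCT-116 cells after a brief 2hr treatment with DMSO-dissolved compounds at 37C and 5% CO2, using CellTiter-Glo luminescence developed for 30min at room temperature.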

[18] = qHTS assay to identify small molecule phospholipidosis (PLD) inducers (AID 1259344; active means well fitted curve in the direction sought with a large enough effect; an effect the other way counts as inactive or inconclusive)
How it was run: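 Phospholipidosis is scored by imaging LipidTOX-stained pits in HepG2 cells exposed to compound for 24 h at 37 C; pit counts and integrated intensities per well and per cell serve as outputs.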

[19] = qHTS assay to identify small molecule HDAC inhibitors (AID 1259364)
How it was run: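 Wild-type HCT-116 cells were plated overnight, exposed to compounds for 2 h at 37 °C, then given HDAC-Glo class I/II luminogenic reagent for 30 min at room temperature before luminescence was read.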

Measured: Potency

CCC(C)c1nccnc1OC (stereo unspecified)
not listed: [18] | [19]
inactive: all other assays above

COc1cc(NS(=O)(=O)c2ccc(N)cc2)ncn1
not listed: [16]
inactive: all other assays above

CO/N=C(\C(=O)O)c1csc(NC(=O)CCl)n1
not listed: [18]
inactive: all other assays above

CCOc1ccccc1OCCN[C@H](C)Cc1ccc(OC)c(S(N)(=O)=O)c1
not listed: [16] | [19]
inactive: all other assays above

CCCCc1ccc(Cl)cc1
not listed: [18]
inactive: all other assays above

c1coc(Cn2cccc2)c1
not listed: [18]
inactive: all other assays above

CC(C)(C)c1ccc(C(=O)CCCCl)cc1
not listed: [18] | [19]
inactive: all other assays above

CNC(C)=O
not listed: [18]
inactive: all other assays above
